# Source: PubChem
# An excerpt weighted towards active compounds, which were near 22% of everything screened.
# Shiga toxin inh: Shiga toxin inhibition; Vero cells, Shiga toxin protein synthesis inhibition reporter; actives 9.2% (n = 290,000); inhibition, % at 38.7 µM; AID 2315; in the data active = inhibition mostly above about 28%, no sharp cut-off; inactive = mostly below about 43%; also: 0% is about no effect
# LmPK inh: blocks Leishmania mexicana pyruvate kinase activity; Q27686; purified LmPK, Kinase-Glo ATP luminescence, 1 h; Potency, µM (highest dose often 57.5 µM), for the others: at the top dose activity change, negative = inhibition, actives largely listed as inhibitors; actives 0.37% (n = 290,000); AID 1721; also: potency is read from the fitted curve at half-maximal effect; % is scaled to controls: 0 for no effect and ±100 for the full control effect
# Target sequence (Q27686 whole entry, looked up): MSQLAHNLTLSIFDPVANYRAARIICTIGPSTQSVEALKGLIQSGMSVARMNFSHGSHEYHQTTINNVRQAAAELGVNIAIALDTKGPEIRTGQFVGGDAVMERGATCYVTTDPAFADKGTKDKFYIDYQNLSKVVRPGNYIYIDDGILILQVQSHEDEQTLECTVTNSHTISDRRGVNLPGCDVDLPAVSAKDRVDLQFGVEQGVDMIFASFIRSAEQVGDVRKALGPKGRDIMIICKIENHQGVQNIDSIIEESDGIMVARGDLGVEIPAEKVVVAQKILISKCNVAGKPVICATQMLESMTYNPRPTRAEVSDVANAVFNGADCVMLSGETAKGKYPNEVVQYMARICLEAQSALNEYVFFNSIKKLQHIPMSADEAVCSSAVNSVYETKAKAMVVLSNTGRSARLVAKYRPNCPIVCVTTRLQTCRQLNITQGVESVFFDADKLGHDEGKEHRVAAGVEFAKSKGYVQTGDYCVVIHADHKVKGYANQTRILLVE
#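 0.1 nM LmPK, 0.5 mM PEP, 0.1 mM ADP; 50 mM imidazole pH 7.2, 7 mM MgCl2, 50 mM KCl; 1 h RT. Kinase-Glo luminescence readout, normalized to no-enzyme (full inhibition) and uninhibited wells.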
# Pf growth 48h: inhibits P. falciparum growth in the first generation, 48 h. P. falciparum luciferase growth in erythrocytes, 48 h. Potency, µM (series often up to 28.7 µM), for inactives: top-dose activity change, negative = inhibition, usual class: inhibitors. actives 5.9% (n = 310,000); also: potency is read from the fitted curve at half-maximal effect; % is scaled to controls: 0 for no effect and ±100 for the full control effect
#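 Cell-based growth assay: transgenic P. falciparum expressing firefly luciferase, cultured in red cells within RPMI 1640 containing 0.5% w/v Albumax, 24 mM bicarbonate and gentamycin. A drop in luciferase activity indicates inhibition.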
# Pf growth 96h: P. falciparum growth inhibition at 96 hours; P. falciparum luciferase reporter growth, 96 h; Potency, µM (highest dose often 28.7 µM), for the others: at the highest dose activity change, negative = inhibition, actives largely listed as inhibitors; actives 6.9% (n = 320,000); AID 504834; also: potency is read from the fitted curve at half-maximal effect; % is scaled to controls: 0 for no effect and ±100 for the full control effect
#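 Plates of compound plus infected erythrocytes (2% hematocrit, 0.05% parasitemia final) incubate 96 hours, 37 C, 5% CO2. Detection reagent added; reduced luminescence from the parasites' luciferase reporter flags inhibition.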
# Cycloheximide cs: affects cycloheximide protein synthesis inhibition readout, counter-screen; max response, %; cell reporter, cycloheximide protein synthesis inhibition counterscreen; AID 2314; actives 12% (n = 300,000); in the data active = max response mostly above about 13%, no sharp cut-off; inactive = mostly below about 14%; also: read at 38.3 µM for the half of the compounds with a filed dose; 0% is about no effect
# An asterisk follows results filed as active; ? = inconclusive; / = no result given; [ ] = remark or other dose. Unless noted, calls follow the shape of the dose curve; as a rule, active = well fitted inhibition curve with a large enough effect; inconclusive = small, poorly fitted or top-dose-only effect, or another doubt; inactive = no such curve, though single readings can be large or run the other way.
SMILES,Shiga toxin inh,LmPK inh,Pf growth 48h,Pf growth 96h,Cycloheximide cs
CC(=O)Nc1ccccc1C(=O)C(=O)O,13,-5%,3%,45%,-2
c1ccc(CSc2ncnc3sccc23)cc1,52*,-1%,9%,-24%,14
CCCCNC(=O)CCC(=O)Nc1ncc(-c2ccc(C)cc2)n1C,27,-1%,34%,/,15
Cc1ccc(OC(=O)c2cccnc2)cc1,3,-1%,-2%,12µM*,20
Fc1cccc(NCCc2c[nH]c3ccccc23)n1,40,7%,21%,35%,37*
COc1cccc(/C=C2\SC(=S)N(CC3CCCO3)C2=O)c1 (configuration not stated),38*,-1%,-2%,20%,26*
O=C(CCN1CCCCCC1)Nc1cccc(Cl)c1,20,-3%,9%,2.1µM*,-3
C[C@@H](C(=O)OCn1nnc2ccccc2c1=O)N1C(=O)C2CCCCC2C1=O (some centres not stated),-5,-1%,8%,12%,4
Cc1ccccc1NC(=S)NNC(=O)c1csc2c1CCC(C)C2 (configuration not stated),78*,-7%,235%,/,35*
Cn1c(-c2ccc3c(c2)OCO3)cnc1NC(=O)CCC(=O)NCCc1ccccc1,65*,1%,19%,/,18*
O=C(CSc1nnc2c3c4c(sc3ncn12)CCCC4)NCc1ccco1,-7,1%,2%,-10%,-1
COc1ccccc1NS(=O)(=O)c1ccc(C)c(NC(=O)c2c(C)noc2C)c1,/,/,-28%,-23%,/
Cn1nc(C(=O)NC(C)(C)C)c2ccccc21,-2,3%,13%,-4%,-4
Cn1ncc2c(Nc3ccc(Cl)cc3)ncnc21,16,6%,47%,46%,32*
Cc1c(Cl)cccc1N1C(=O)CC(NNC(=O)c2cccs2)C1=O (configuration not stated),18,0%,7%,9%,20*
COc1cc(C2Nc3ccc4ncccc4c3C3=C2C(=O)CCC3)ccc1O (configuration not stated),20,-2%,?,?,21*
CN(C)c1nc(NCc2ccccc2)nc(N/N=C/c2ccccc2F)n1,-17,3%,?,28%,-3
CCc1c(C)nc(SCC(=O)N2C(C)CCCC2C)[nH]c1=O (configuration not stated),11,1%,-37%[5.75 µM],14%,8
O=C(c1ccc(NC2=NC3CS(=O)(=O)CC3S2)cc1)N1CCN(c2ccc([N+](=O)[O-])cc2)CC1 (configuration not stated),-3,-5%,38%,-9%,1
Clc1cccc(Sc2ccc(-c3ccccn3)s2)c1,15,-3%,-5%,24%,3
C[C@@H](O)C1NC(=O)[C@H](CCCCN)NC(=O)c2cc([N+](=O)[O-])cc(I)c2NCCC[C@@H](C(N)=O)NC1=O (some centres not stated),28,0%,14%,-8%,1
C/C(=N\NC(=O)c1cc2ccccc2cc1O)c1ccc2c(c1)OCO2,57,-3%,6.6µM*,5.2µM*,18
CC(C)(C)OC(=O)NCCCC[C@@H](C(=O)NCCCCCCCCCCC(=O)N1CCN(C(=O)OC(C)(C)C)CC1)n1cc(CCO)nn1,/,/,1.9µM*,2.6µM*,/
C/C(=N/NC(=O)c1cnccn1)c1ccncc1,31,0%[11.5 µM],33%,-2%,17
FC(F)(F)c1cc(-c2ccc3c(c2)OCO3)nc(NCc2ccco2)n1,2,3%,17%,3%,17
SMILES,Shiga toxin inh,LmPK inh,Pf growth 48h,Pf growth 96h,Cycloheximide cs
O=C1c2ccccc2NC(c2ccc3c(c2)OCO3)N1O (configuration not stated),13,0%,-26%,0.37µM*,11
CCC(O)CNc1nc(SC)nc2sc3c(c12)CCN(C)C3 (configuration not stated),-10,4%,/,/,-1
Cc1nn(C(=O)c2nn(C)cc2[N+](=O)[O-])c(C)c1Cl,-11,3%,15%,-17%,-3
CCCCN=c1scc(-c2ccc3c(c2)NC(=O)CO3)n1N=C1CCCC1,-13,3%,/,9.3µM*,-2
CCN1CCCC1CNC(=O)c1cc2cc(F)ccc2[nH]1 (configuration not stated),-4,0%,?,?,-3
Cc1ccc(NC(=O)c2ccc(S(=O)(=O)NCC3CCCO3)cc2)cc1 (configuration not stated),31*,2%,-18%,-23%,9
COc1cccc(/C=N/NC(=O)c2cc3cc([N+](=O)[O-])ccc3s2)c1O,-11,-9%,4.1µM*,?,1
COc1ccc(NS(=O)(=O)c2ccc3oc(=O)c4[nH]c(=O)c(=O)n(C)c4c3c2)cc1,1,6%,36%,11%,1
O=C(CSc1nnc(NC(=O)c2c(F)cccc2F)s1)NCc1ccco1,/,/,21%,26%,/
O=C(Nc1ccc(Cl)cc1)N1N=CCC1c1ccccc1 (configuration not stated),23,2%,11%,?,20*
Cc1ccc(OCc2cc(C(=O)NCC(C)(C)N3CCOCC3)no2)cc1C,-20,-8%,?,-15%,-2
COCCN(C(=O)CSc1nc(-c2ccccc2)cn1N)c1c(N)n(Cc2ccccc2)c(=O)[nH]c1=O,/,/,?,3%,/
CCc1cc(=O)oc2cc(C)cc(OC(C)C(=O)NCc3ccncc3)c12 (configuration not stated),-7,6%,?,9.3µM*,3
CCN(CC)c1ccc(NC(=O)COC(=O)COc2ccccc2[N+](=O)[O-])cc1,-8,0%,18%,31%,6
O=C1c2ccccc2-c2onc3ccc(NCCCn4ccnc4)c1c23,-7,-25%,/,13µM*,-2
Cc1cc(=O)oc2cc(OCCCC[n+]3ccccc3)ccc12,-8,-5%,5.2µM*,?,11
COc1ccc(C(=O)C2CCCN(C(=O)/C=C/c3ccccn3)C2)c(C)c1 (configuration not stated),1,0%,-3%,-28%,-1
O=C(Nc1nnc(-c2cccs2)o1)c1ccco1,-9,-12%,/,-5%,-4
CCCn1c(N)c(N(CCOC)C(=O)c2cc3c(s2)CCC(CC)C3)c(=O)[nH]c1=O (configuration not stated),/,/,?,10%,/
CCC(=O)Nc1ccc(OCC2CCCO2)cc1 (configuration not stated),5,-2%,41%,12µM*,9
COc1ccc(NC(=O)CCN2C(=O)c3ccccc3S2(=O)=O)c(OC)c1,20,11%,3%,22%,4
CCn1cc(C(=O)NC(C)C2CC3CCC2C3)cn1 (configuration not stated),17,1%,-1%,-15%,1
Cc1cc(OC(=O)N(C)C)nc(-c2ccc(C)c(Cl)c2)n1,39*,5%,?,?,15
CC(=Nc1ccccc1)c1sc2ccccc2c1O,139*,-27%,208%,304%,50*
O=C(Cc1c(F)cccc1Cl)NCC(=O)OCc1ccccc1,/,/,-4%,38%,/
CCN(C(=S)NC(=O)c1ccccc1Br)C1CCCCC1,-2,3%,-18%,?,-3
O=S(=O)(c1ccccc1)N(CC1CO1)c1cccc2ccccc12 (configuration not stated),13,15%,12µM*,?,5
